For 15 sequences, binding signal results are on record in article PMC5700166.

Holding throughout (test): protein-binding microarray (PBM); PBM: ~300 nM protein, 6 mM HEPES pH 7.8, 80 mM KCl, 0.5 mM EDTA, 0.5 mM EGTA, 6% glycerol, 35 ng/ul poly-dIdC, 1% milk, 1 h, room temperature; Ap Aiptasia and Nv Nematostella (sea anemones) / Co Capsaspora / Aq Amphimedon (sponge) / Dm Drosophila / Hu human; RHD is the Rel homology domain; high values mean tight binding
Common to all, as to details: dsDNA, one strand shown

One assay deals with T1, GST-Ap-NF-kB RHD (Exaiptasia pallida (Aiptasia), UniProt A0A913YAJ5 2-422).
T1 sequence: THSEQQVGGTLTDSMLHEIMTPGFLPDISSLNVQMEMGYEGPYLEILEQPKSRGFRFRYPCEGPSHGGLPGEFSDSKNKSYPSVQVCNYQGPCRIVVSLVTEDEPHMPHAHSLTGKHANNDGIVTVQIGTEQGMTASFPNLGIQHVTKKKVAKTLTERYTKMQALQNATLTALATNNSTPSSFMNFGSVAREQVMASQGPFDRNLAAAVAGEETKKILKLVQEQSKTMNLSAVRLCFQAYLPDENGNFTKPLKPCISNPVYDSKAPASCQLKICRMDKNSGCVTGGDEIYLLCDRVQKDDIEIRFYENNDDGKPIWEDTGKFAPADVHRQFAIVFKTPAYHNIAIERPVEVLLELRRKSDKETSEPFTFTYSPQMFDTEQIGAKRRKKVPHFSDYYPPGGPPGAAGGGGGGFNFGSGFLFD

The target of assay [1] is T2, GST-Nv-NF-kB (Cys allele) (Nematostella vectensis, UniProt E5G601 2-411).
T2 sequence: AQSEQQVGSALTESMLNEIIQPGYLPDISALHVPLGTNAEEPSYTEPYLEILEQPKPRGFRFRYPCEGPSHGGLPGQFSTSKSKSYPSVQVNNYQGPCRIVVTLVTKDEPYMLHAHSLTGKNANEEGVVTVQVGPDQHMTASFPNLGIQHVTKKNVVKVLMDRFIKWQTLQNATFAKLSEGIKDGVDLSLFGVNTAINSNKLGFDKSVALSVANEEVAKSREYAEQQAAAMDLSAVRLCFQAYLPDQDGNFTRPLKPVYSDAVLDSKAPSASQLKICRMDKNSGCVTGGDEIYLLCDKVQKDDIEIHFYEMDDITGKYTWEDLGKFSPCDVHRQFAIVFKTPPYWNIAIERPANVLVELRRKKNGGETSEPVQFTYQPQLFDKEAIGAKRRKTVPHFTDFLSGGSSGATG

Another assay concerns the target T3, GST-Co-NF-kB (Capsaspora owczarzaki, UniProt F1ARL5 200-546).
T3 sequence: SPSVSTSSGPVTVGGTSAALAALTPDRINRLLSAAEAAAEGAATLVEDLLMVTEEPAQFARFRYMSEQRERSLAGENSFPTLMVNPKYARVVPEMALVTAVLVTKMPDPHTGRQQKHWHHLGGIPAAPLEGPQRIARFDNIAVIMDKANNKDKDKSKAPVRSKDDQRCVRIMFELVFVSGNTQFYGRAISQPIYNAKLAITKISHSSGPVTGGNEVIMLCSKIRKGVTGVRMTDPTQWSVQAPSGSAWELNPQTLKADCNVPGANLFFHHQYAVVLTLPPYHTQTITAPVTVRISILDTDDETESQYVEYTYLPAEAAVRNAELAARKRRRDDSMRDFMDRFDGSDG

In the next assay the target is T4, GST-Aq-NF-kB (Amphimedon queenslandica, UniProt A9Y5G7 2-389).
T4 sequence: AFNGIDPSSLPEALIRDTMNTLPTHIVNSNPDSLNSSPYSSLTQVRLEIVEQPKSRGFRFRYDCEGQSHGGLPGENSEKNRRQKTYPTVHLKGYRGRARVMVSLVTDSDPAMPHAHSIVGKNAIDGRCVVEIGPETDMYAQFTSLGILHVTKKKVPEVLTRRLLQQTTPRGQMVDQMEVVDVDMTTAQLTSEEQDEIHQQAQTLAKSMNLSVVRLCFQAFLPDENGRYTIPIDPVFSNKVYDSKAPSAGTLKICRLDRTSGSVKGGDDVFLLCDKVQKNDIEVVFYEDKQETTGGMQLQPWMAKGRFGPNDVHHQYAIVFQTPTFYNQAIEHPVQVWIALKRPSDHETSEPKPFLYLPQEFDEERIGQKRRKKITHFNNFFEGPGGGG

The target of the next assay is T5, GST-Dm-Relish (Drosophila melanogaster, UniProt Q94527 99-473).
T5 sequence: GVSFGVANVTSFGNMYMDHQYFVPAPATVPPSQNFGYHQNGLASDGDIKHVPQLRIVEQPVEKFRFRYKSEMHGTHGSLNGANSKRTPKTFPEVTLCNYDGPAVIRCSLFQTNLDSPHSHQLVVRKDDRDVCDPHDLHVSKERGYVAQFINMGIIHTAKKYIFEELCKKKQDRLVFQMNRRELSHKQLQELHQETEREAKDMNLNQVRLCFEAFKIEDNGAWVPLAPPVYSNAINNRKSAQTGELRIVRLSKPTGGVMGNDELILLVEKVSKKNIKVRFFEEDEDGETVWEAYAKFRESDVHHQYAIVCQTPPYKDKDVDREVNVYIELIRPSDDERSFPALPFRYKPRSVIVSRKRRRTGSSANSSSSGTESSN

In the case of “CCGATTAACATCAAGCCCCCCCCTGATGTTAATCGGGTCTTGATTCGCTTGACGCTGCTG”, the binding signal with GST-Ap-NF-kB RHD came to 5.25 z-score; in assay [1], 4.21 z-score; with GST-Co-NF-kB, 4.89 z-score; with GST-Aq-NF-kB it was 4.71 z-score.

With “CCGATTAACATCAGATTTCTCCCTGATGTTAATCGGGTCTTGATTCGCTTGACGCTGCTG”, the binding signal stood at 1.96 z-score in the assay with GST-Ap-NF-kB RHD, 3.11 z-score in assay [1], 2.92 z-score in the assay with GST-Co-NF-kB and 3.18 z-score with GST-Aq-NF-kB.

With “CCGATTAACATCACCAGTTTCCCTGATGTTAATCGGGTCTTGATTCGCTTGACGCTGCTG”, the binding signal in the assay with GST-Ap-NF-kB RHD stood at 2.66 z-score; in assay [1], 3.06 z-score; in the assay with GST-Co-NF-kB it was 3.09 z-score; in the assay with GST-Aq-NF-kB, 2.6 z-score.

Consider “CCGATTAACATCAACTGGGAAAATGATGTTAATCGGGTCTTGATTCGCTTGACGCTGCTG”, for which the binding signal was determined as 1.66 z-score in the assay with GST-Ap-NF-kB RHD, 3.04 z-score in assay [1], 3.52 z-score with GST-Co-NF-kB and 1.65 z-score in the assay with GST-Aq-NF-kB.

Take “CCGATTAACATCACCTCTTTCCCTGATGTTAATCGGGTCTTGATTCGCTTGACGCTGCTG”: the binding signal in the assay with GST-Ap-NF-kB RHD stood at 2.58 z-score; in assay [1], 2.64 z-score; with GST-Co-NF-kB, 3.61 z-score; with GST-Aq-NF-kB, 2.52 z-score.

For the sequence “CCGATTAACATCAGGGAATCAGATGATGTTAATCGGGTCTTGATTCGCTTGACGCTGCTG”, the binding signal with GST-Ap-NF-kB RHD worked out at 1.26 z-score; in assay [1], 1.61 z-score; with GST-Co-NF-kB, 1.68 z-score; with GST-Aq-NF-kB, 1.84 z-score.

As to “CCGATTAACATCAGAACTTCCCATGATGTTAATCGGGTCTTGATTCGCTTGACGCTGCTG”, the binding signal was found to be 2.63 z-score with GST-Ap-NF-kB RHD; 2.58 z-score in assay [1]; 1.5 z-score with GST-Co-NF-kB; 3.3 z-score in the assay with GST-Dm-Relish; 2.91 z-score in the assay with GST-Aq-NF-kB.

As for “CCGATTAACATCACAGTACCCCCTGATGTTAATCGGGTCTTGATTCGCTTGACGCTGCTG”, the binding signal turned out to be 5.34 z-score in the assay with GST-Ap-NF-kB RHD; 2.85 z-score in assay [1]; 3.67 z-score with GST-Co-NF-kB; 1.94 z-score with GST-Dm-Relish; 2.91 z-score with GST-Aq-NF-kB.

On to “CCGATTAACATCAGGCATTTCCCTGATGTTAATCGGGTCTTGATTCGCTTGACGCTGCTG”, for which the binding signal worked out at 3 z-score with GST-Ap-NF-kB RHD; 5.12 z-score in assay [1]; 1.77 z-score with GST-Co-NF-kB; 1.97 z-score with GST-Dm-Relish; 6.69 z-score with GST-Aq-NF-kB.

For “CCGATTAACATCAGGGGGTCACCTGATGTTAATCGGGTCTTGATTCGCTTGACGCTGCTG”, the binding signal in the assay with GST-Ap-NF-kB RHD stood at 3.61 z-score; in assay [1], 2.23 z-score; with GST-Co-NF-kB, 1.96 z-score; with GST-Dm-Relish it was 6.03 z-score; with GST-Aq-NF-kB, 4.39 z-score.

As for “CCGATTAACATCAAGGGATCCCCTGATGTTAATCGGGTCTTGATTCGCTTGACGCTGCTG”, the binding signal was determined as 8.25 z-score with GST-Ap-NF-kB RHD; 5.8 z-score in assay [1]; 4.18 z-score in the assay with GST-Co-NF-kB; 9.18 z-score with GST-Dm-Relish; 6.19 z-score with GST-Aq-NF-kB.

For “CCGATTAACATCAAATCACCCCCTGATGTTAATCGGGTCTTGATTCGCTTGACGCTGCTG”, the binding signal was determined as 4.73 z-score in the assay with GST-Ap-NF-kB RHD; 4.59 z-score in assay [1]; 6.61 z-score in the assay with GST-Co-NF-kB; 4.37 z-score with GST-Dm-Relish; 5.32 z-score with GST-Aq-NF-kB.

On to “CCGATTAACATCAGAAATCTCCCTGATGTTAATCGGGTCTTGATTCGCTTGACGCTGCTG”, for which the binding signal with GST-Ap-NF-kB RHD worked out at 3.4 z-score; in assay [1] it was 5.21 z-score; with GST-Co-NF-kB, 2.43 z-score; with GST-Dm-Relish, 1.79 z-score; in the assay with GST-Aq-NF-kB, 5.79 z-score.

Consider “CCGATTAACATCAGGGAATCCTATGATGTTAATCGGGTCTTGATTCGCTTGACGCTGCTG”, for which the binding signal stood at 3.36 z-score with GST-Ap-NF-kB RHD; 4.16 z-score in assay [1]; 2.52 z-score with GST-Co-NF-kB; 7.42 z-score with GST-Dm-Relish; 4.15 z-score with GST-Aq-NF-kB.

In the case of “CCGATTAACATCAGGGAGATTTATGATGTTAATCGGGTCTTGATTCGCTTGACGCTGCTG”, the binding signal in the assay with GST-Ap-NF-kB RHD came to 3.69 z-score; in assay [1], 5.42 z-score; with GST-Co-NF-kB, 2.8 z-score; with GST-Dm-Relish it was 1.71 z-score; in the assay with GST-Aq-NF-kB, 5.99 z-score.
